Compound activity (PubChem)
This is a sample that favours compounds with a hit; in the whole collection about 1.3% have one here.
Rango release inh: qHTS Assay for Inhibitors of RanGTP induced Rango (Ran-regulated importin-beta cargo) - Importin beta complex dissociation. Snurportin-1 (Homo sapiens) + GTP-binding nuclear protein Ran (Homo sapiens) + Importin …. Potency, µM (doses to about 46.1 µM), for the others: at the top dose activity change, negative = inhibition. actives 0.071% (n = 340,000). Biochemical FRET Rango-importin beta, RanGTP-induced dissociation; note: potency is the fitted concentration of half-maximal effect; % of control where 0% means no effect; nearly all actives have a fitted effect of over 45% in size
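Rango (0.1 uM)–importin beta (0.25 uM) complex; RanGTP-RCC1 trigger; 45 min RT; CFP/YFP FRET read.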
Rango-impB inh: qHTS Assay for Inhibitors of Rango (Ran-regulated importin-beta cargo) - Importin beta complex formation | Importin subunit beta-1 (Homo sapiens), Q14974 | Potency, µM (top dose mostly 92.2 µM), without a hit: top-dose inhibition of complex formation | actives 0.031% (n = 340,000) | AID 540263, 2011 | Rango CFP/YFP FRET sensor + importin beta, 45 min;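 note: potency is the fitted concentration of half-maximal effect; 0% = DMSO wells and 100% = buffer wells lacking importin beta; nearly all actives have a fitted effect of over 15% in size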
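FRET biosensor Rango (snurportin 1 IBB between N-terminal EYFP and C-terminal Cerulean), 50 nM in PBS/1 mM DTT/0.02% Tween-20/0.1% BSA, preincubated 5 min RT with compound; 0.125 microM importin beta added, 45 min RT, CFP/YFP FRET ratio read.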
KCNH2 3.1 inh: qHTS for Inhibitors of KCHN2 3.1: Mutant qHTS | Potassium voltage-gated channel subfamily H member 2, brain isoform KCNH2 3.1 (human) | U2OS KCNH2 3.1, thallium flux FluxOr; stronger effect = lower value | activity change, % (tested at about 1.8 µM) | actives 0.95% (n = 340,000);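 active = maximum activity change below -70%; inconclusive = maximum activity change from -70% to -50%; inactive = maximum activity change above -50%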;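 note: thallium influx rate constant from kinetic fluorescence after stimulation buffer; % is set by controls: 0 for no effect and ±100 for the full control effect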
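Steps: virus added to U2OS suspension (4 h, RT, dark); medium with 10% FBS added, cells plated, 37 C overnight; FluxOr/Red40 loading buffer 45 min RT; stimulation buffer, 2 min kinetic read; rate constant normalized.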
hERG WT inh: qHTS for Inhibitors of KCHN2 3.1: Wildtype qHTS; Voltage-gated inwardly rectifying potassium channel KCNH2 (Homo sapiens), Q12809; activity change, % at 1.84 µM; U2OS, BacMam KCNH2, thallium flux FluxOr; stronger effect = lower value; actives 0.37% (n = 340,000); AID 720551, 2013;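 active = maximum activity change below -70%; inconclusive = maximum activity change between -70% and -50%; inactive = maximum activity change above -50%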; note: % is set by controls: 0 for no effect and ±100 for the full control effect
Target sequence (Q12809 whole entry, looked up): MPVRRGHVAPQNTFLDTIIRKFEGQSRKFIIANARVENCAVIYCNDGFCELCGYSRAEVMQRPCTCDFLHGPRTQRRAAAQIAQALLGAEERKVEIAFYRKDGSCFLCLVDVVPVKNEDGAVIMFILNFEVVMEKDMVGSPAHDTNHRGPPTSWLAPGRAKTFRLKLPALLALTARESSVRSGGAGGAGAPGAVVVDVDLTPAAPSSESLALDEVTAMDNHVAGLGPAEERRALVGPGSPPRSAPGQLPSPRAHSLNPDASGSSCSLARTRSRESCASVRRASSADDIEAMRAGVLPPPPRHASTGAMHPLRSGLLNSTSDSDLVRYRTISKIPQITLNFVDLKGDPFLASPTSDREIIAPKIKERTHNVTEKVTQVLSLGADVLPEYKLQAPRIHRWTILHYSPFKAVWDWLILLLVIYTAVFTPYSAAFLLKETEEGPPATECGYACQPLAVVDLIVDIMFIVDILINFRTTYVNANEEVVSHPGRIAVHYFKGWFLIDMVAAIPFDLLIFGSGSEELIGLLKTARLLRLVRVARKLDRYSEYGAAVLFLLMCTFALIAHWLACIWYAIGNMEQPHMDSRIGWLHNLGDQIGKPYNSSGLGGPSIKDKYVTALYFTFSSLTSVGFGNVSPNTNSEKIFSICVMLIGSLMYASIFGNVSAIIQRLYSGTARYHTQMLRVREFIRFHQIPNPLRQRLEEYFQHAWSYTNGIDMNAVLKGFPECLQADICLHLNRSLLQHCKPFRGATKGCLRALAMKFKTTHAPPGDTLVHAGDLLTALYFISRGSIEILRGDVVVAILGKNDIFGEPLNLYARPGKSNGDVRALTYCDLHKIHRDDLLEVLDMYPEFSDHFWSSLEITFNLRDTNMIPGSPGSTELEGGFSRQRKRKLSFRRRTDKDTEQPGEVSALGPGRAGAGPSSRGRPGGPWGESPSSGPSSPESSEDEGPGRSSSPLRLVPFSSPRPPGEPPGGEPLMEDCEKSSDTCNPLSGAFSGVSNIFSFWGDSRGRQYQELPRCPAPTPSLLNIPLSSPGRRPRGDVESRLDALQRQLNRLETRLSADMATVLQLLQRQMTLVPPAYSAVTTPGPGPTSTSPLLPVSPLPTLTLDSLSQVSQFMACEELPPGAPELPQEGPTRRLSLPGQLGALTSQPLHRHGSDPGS
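U2OS cells were transduced with wild-type KCNH2 virus (2.03 x 10^8 / mL) for 4 h at room temperature, then cultured overnight at 37 C. Thallium flux was read with FluxOr dye. Rate constants were normalized to DMSO controls.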
Active calls of the source: *; ? = inconclusive; / = no result given. Unless noted, calls come from the whole dose curve.

SMILES	Rango release inh	Rango-impB inh	KCNH2 3.1 inh	hERG WT inh
CC(C)CNS(=O)(=O)c1ccc(CCC(=O)N2CCC(C(N)=O)CC2)cc1	-9%	-2%	-113*	4
O=C(Cc1ccc(NC(=O)C2CCN(C(=O)C3CC3)CC2)cc1)Nc1cccc(C(=O)N2CCCCC2)c1	0%	1%	0	0
COc1ccc(NC(=O)C2CC3CCC2C3)c(OC)c1 (centres undefined)	0%	0%	10	-2
COCCCNCCC(CCC(C)C)c1ccc2c(c1)OCO2 (centres undefined)	-10%	-1%	?	?
CC12CCC(O)CC1=CCC1C2CCC2(C)c3[nH]ncc3CC12 (centres undefined)	11%	-1%	-9	2
Cn1cc(CN2CCC(C(=O)Nc3cccc(-c4cccc(F)c4)c3)CC2)cn1	-11%	6%	-36	21
COc1ccc(NC(=O)N(C)C[C@H]2Oc3ccc(NS(=O)(=O)c4ccccc4)cc3C(=O)N([C@H](C)CO)C[C@@H]2C)cc1	0%	-1%	7	-12
COc1ccc(CCNC(=O)/C=C/c2ccc(C)cc2)cc1OC	-12%	4%	-89*	-1
Cc1ccccc1NC(=O)c1c(C)nc(SCC(=O)OCc2ccccc2)c(C#N)c1-c1ccc(F)cc1	15%	?	-114*	1
Cc1ccc(C2(c3ccccc3)NC(=O)N(CC(=O)NCc3ccco3)C2=O)cc1C (centres undefined)	-24%	0%	0	9
O=C1CC(c2ccccc2)(c2ccccc2)c2ccccc21	0%	?	-103*	-95*
O=C(CN1C(=O)COc2ccc(S(=O)(=O)N3CCCCCC3)cc21)NCc1ccc(F)cc1	13%	6%	2	-3
COc1ccc(NC(=O)c2ccc3c(SCC(=O)O)c4c(nc3c2)CCCC4)c(OC)c1	-10%	-3%	-158*	-6
CN1C2CCC1CC(N(CCc1ccccc1)C(=O)c1ccc(Cl)cc1)C2 (centres undefined)	6%	1%	?	-40
O=C(Nc1ccccc1N1CCN(C(=O)c2ccc(Cl)cc2)CC1)c1ccc(Br)cc1	-6%	2%	-91*	-12
CCCn1c(N2CCN(Cc3ccc(Cl)cc3)CC2)nc2ccccc21	6%	-1%	-79*	-21
COC(=O)CNC(=O)Cn1c(=O)n(Cc2ccc(F)cc2)c(=O)c2sccc21	-3%	1%	11	4
CN(C)c1cccc(C(=O)N(C)C2CCCN(Cc3ccccc3F)C2)c1 (centres undefined)	2%	0%	7	-71*
CCC(C)(C)C(=O)Nc1cc([N+](=O)[O-])ccc1Cl	-22%	0%	12	-3
Cc1sc2ncn(CC(=O)NCC(=O)N3CCN(c4ccccc4F)CC3)c(=O)c2c1C	4%	?	-15	0
Cc1ccc2c(c1)/C(=N/N1C(=O)c3ccccc3C1=O)C(=O)N2	2%	6%	-155*	-3
O=C(CN1CCN(C(=O)N2CCOCC2)CC1)Nc1ccc(Br)cc1	12%	4%	-70*	-118*
COc1ccc(NC(=O)c2c([N+](=O)[O-])c(C(C)(C)C)nn2C)cc1	0%	0%	-81*	-12
CC1CCc2c(sc3nc(CN4CCN(S(=O)(=O)c5ccccc5[N+](=O)[O-])CC4)[nH]c(=O)c23)C1 (centres undefined)	13%	-4%	-73*	-12
O=C(Nc1cnccn1)c1ccc(Cl)cc1	12%	2%	-7	0
SMILES	Rango release inh	Rango-impB inh	KCNH2 3.1 inh	hERG WT inh
COc1ccc(C(CCNCc2ccc(F)cc2)c2ccc(F)cc2)cc1 (centres undefined)	-1%	1%	-6	?
COc1cccc(C(=O)NCCS(=O)(=O)N(C)Cc2ccccc2)c1	3%	1%	-10	1
CC(C)CC(NC(=O)OC(C)(C)C)c1cn([C@@H](CCCCNC(=O)OC(C)(C)C)C(=O)N2CCN(C(=O)OC(C)(C)C)CC2)nn1 (some centres undefined)	15%	-2%	0	-2
COc1ccc(C(=O)N2CCOC2CNC(=O)C(=O)NCc2ccccn2)cc1 (centres undefined)	/	/	-1	21
CC(=O)Oc1ccc2c(c1)Oc1cc(OC(C)=O)ccc1C21OC(=O)c2ccccc21	?	?	-146*	-122*
O=C(Nc1ccnn1C1CCN(CCCc2ccccc2)CC1)c1ccccc1	-8%	6%	-85*	?
COc1ccc(C)cc1NC(=O)C(Sc1nnc(Nc2cc(C)ccc2OC)s1)c1ccccc1 (centres undefined)	0%	-2%	-11	-121*
COc1ccc(CNC(=O)CNC(C)c2ccc(F)cc2)cc1 (centres undefined)	-8%	0%	-2	-4
CCOC(=O)c1oc2ccccc2c1COC(=O)CNC(=O)c1ccccc1F	/	/	12	1
O=C(/C=C/Nc1ccc(S(=O)(=O)Nc2cnc3ccccc3n2)cc1)c1ccccc1	8.2µM*	?	8	-36
Cc1ccc(S(=O)(=O)N2CCOCC2)cc1NC(=O)CSc1nnnn1C1CC1	/	/	-3	-4
CS(=O)(=O)NCCCNc1ccc(C(F)(F)F)cc1[N+](=O)[O-]	4%	-1%	-1	-18
CC(=O)/C(=N\Nc1ccc(Cl)cc1)Sc1nnc(-c2ccccc2)n1-c1ccccc1	17%	1%	5	-2
COc1cc(C(=O)Nc2nnc(CC(=O)NCc3ccccc3)s2)cc(OC)c1OC	3%	1%	-3	4
CCOc1ccc(C(=O)NCC(=O)OCC(=O)N(C)CC(=O)Nc2ccccc2CC)cc1OCC	-4%	-4%	-9	-19
NC(=O)Cn1nnc(-c2ccc(CN3CCCCC3)cc2)n1	11%	0%	-82*	-6
Cc1cc(C)cc(NC(=O)CNC(c2ccccc2)c2ccccc2)c1	7%	3%	-7	-70*
CCC(C)N(C(=O)CSc1nc2ccc(OC)cc2[nH]1)C1CCS(=O)(=O)C1 (centres undefined)	29%	-1%	-2	-10
CCn1ncc(Br)c1C(=O)NC1CCCCCCC1	13%	-5%	8	19
